Test results from article PMC12136788.
Where a chain is given by its changes, count along the chain named. Over roughly 5,800 sequences, “enrichment r” has its median near 0.68; the highest 2% begin near 11. The sample as a whole holds a higher share of the highest values than the screen did.

T1: UNK ZnF1-6 (called full-length) (human, UniProt Q9C0B0 30-357)
T1 sequence: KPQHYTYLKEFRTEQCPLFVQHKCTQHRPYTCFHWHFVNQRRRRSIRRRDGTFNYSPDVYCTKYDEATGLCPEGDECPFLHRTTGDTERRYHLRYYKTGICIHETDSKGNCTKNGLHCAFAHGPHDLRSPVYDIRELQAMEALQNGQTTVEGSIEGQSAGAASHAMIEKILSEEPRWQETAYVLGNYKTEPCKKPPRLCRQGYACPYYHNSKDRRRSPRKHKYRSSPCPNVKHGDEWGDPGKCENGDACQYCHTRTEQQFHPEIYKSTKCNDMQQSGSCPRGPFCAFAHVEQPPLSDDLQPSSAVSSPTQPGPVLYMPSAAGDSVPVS

B1: ENSG00000165868:stop:overlap|stop_codon|ENSG00000165868|stop_codon|NA|stop_codon (ssRNA)
RNA: GGGAGUUCUACAGUCCGACGAUCAGCAGCCGGCCAAGCAGUUCAUGAGACAAGCUGCCUACCAGGCGGACCCUAUGGAUCUUUAGGAGUAGAUUAUGAGUUCGAAAAACUUCUGUAUAAAAUAUUUGGAGAGGAUUUUAUUGACAACAGAGGAUUGAGCAUCA
B2: ENSG00000124766:be:win_601|CDS|ENSG00000124766|bound_else_gene|NA|bound_elsewhere_windowed (ssRNA)
RNA: GGGAGUUCUACAGUCCGACGAUCUCCAAAGUGGCGGGCGGCGCGGGCGGUGGGGUUAGCAAACCGCACGCCAAGCUCAUCCUGGCAGGCGGCGGCGGCGGCGGGAAAGCAGCGGCUGCCGCCGCCGCCUCCUUCGCCGCCGAACAACAGAGGAUUGAGCAUCA
B3: chr3:160434497:160434598:+|3pUTR|ENSG00000113810|msi1|FALSE|bound_elsewhere (ssRNA)
RNA: GGGAGUUCUACAGUCCGACGAUCUUUAUGAUAGGUUUAUCCGGGUACUAAAUGCAUUUCAACUUGAUAGUUUCAACUUAUGAUAGGUUUACCAGGAUGUAGUCCCACUGUUGAGGAGCAUCUAUUUAGGGGUUAAUUACUUUACAACAGAGGAUUGAGCAUCA
B4: ENSG00000136451:be:win_2501|3pUTR|ENSG00000136451|bound_else_gene|NA|bound_elsewhere_windowed (ssRNA)
RNA: GGGAGUUCUACAGUCCGACGAUCUCCCAAUCAGAGCCUGUUGAUAUUACAACAGGGACAGAUGUGUUAGUUGCUCACUAGAGUUUAUGUCUUAUAUUAAAUUGUAUACAGUUUUUAUUCUAACCACUAACUAGGUAGUGUAUGCAACAGAGGAUUGAGCAUCA
B5: chr2:48379045:48379146:+|3pUTR|ENSG00000170802|unk|FALSE|unique (ssRNA)
RNA: GGGAGUUCUACAGUCCGACGAUCCCUUAUCCUCUUUUCUGAUGUAGCAUAAAAAUUGUCCCGGUUUGAGUUAUAACUGCCAGUAGAUGACCAGUCACAAGUGAACCACUUCUCAGUUGCCAAUCUUUGCUCAUAUUAAAAACACAACAGAGGAUUGAGCAUCA
B6: chr7:6403584:6403671:+|3pUTR|ENSG00000136238|msi1_unk|FALSE|overlapping (ssRNA)
RNA: GGGAGUUCUACAGUCCGACGAUCUUUUCUAGUAACUAGGUGUAAAAAUCAUGUGUUGCAGCUUUAUAGUUUUUAAAAUAUUUUAGAUAAUUCUUAAACUAUGAACCUUCUUAACAUCACUGUCUUGCCAGAUUACCGACACUGCAACAGAGGAUUGAGCAUCA
B7: chr12:76028505:76028606:-|3pUTR|ENSG00000139289|msi1|FALSE|unique (ssRNA)
RNA: GGGAGUUCUACAGUCCGACGAUCAAGUCUUGGUCAGUAUUUUUCCAGCAUUUAAAUUGAAACGGUCAGUAUUAGACCACUGCUAGGUUAUGUAGUCAAGAAAUAAAAAUAGAAUUACAUGCUACAGAUGUCUUUAUUCUCCUUCAACAGAGGAUUGAGCAUCA
B8: ENSG00000136451:be:win_2551|3pUTR|ENSG00000136451|bound_else_gene|NA|bound_elsewhere_windowed (ssRNA)
RNA: GGGAGUUCUACAGUCCGACGAUCUCACUAGAGUUUAUGUCUUAUAUUAAAUUGUAUACAGUUUUUAUUCUAACCACUAACUAGGUAGUGUAUGCCCCUUCAGAACAUGCAGAGUGUAUCUUUUUUUAAAUUUCUCCUUCCGUUCAACAGAGGAUUGAGCAUCA
B9: chr1:150647640:150647741:-|3pUTR|ENSG00000143457|unk|FALSE|unique (ssRNA)
RNA: GGGAGUUCUACAGUCCGACGAUCAGAUUCAAUUACCUGGAUGUCAAAGUCCUAGAGCCAGAAAUAUAUUCUCUCAUCCCUCUUAGCAUUCUCUUGCUCCCUCAUUCACUAGGGCAAAUGUCUAAAUGAAGAAAAGUCUCUCUCCAACAGAGGAUUGAGCAUCA
B10: chr1:109062613:109062715:-|3pUTR|ENSG00000197780|unk|total|mutant (ssRNA)
RNA: GGGAGUUCUACAGUCCGACGAUCAGUUCUGAAUACACAGGUUUUGUGUGUAUUUACUCUAUGUAUUAAAUUAUUAUUGCCCUCCGUUUAAAGUAAGGAUUACAAUUGGAUUUAAGCCGAUCACUGAAUGUUAUUGUUUAUGAACAACAGAGGAUUGAGCAUCA
B11: chrX:80717640:80717741:-|CDS|ENSG00000165288|msi1|FALSE|unique (ssRNA)
RNA: GGGAGUUCUACAGUCCGACGAUCCUGAGAAGUCCAAACAUGGACAUAUCUUCUUCCCCAAACAUCAGGCUUCGAAGACAUAGUAGUCAAAUUGAAGGUGUUAGACAAAUGCAUAACAAUGCUCCUCGGAGCCAGAUGGCCACUCAACAGAGGAUUGAGCAUCA
B12: chr6:37331633:37331734:+|3pUTR|ENSG00000065491|unk|FALSE|unique (ssRNA)
RNA: GGGAGUUCUACAGUCCGACGAUCCCGUUCCCCUUCUGCCCCAGUCUGAGCCAGUGAGGGGUAGCUUUUUAAAACCAUUAUUCUAGAUGGAGGAGGCACUGAUGCUUGUAACUCUGGAAAGAGGCCUACACCCAAGGGCUAGGACAACAGAGGAUUGAGCAUCA
B13: chr9:91409354:91409467:-|CDS|ENSG00000165030|unk|total|mutant (ssRNA)
RNA: GGGAGUUCUACAGUCCGACGAUCAAUGAAAGACAGUGGCUACAAAGUUUCUGACCCAGAGAACUUGUAUUUGAAGCAGGGGACCGCAAACUUAUCUGCAGAGGUUGUCUCACUCAAGAGACUUACCGCCACACAACCAAUCUCCAACAGAGGAUUGAGCAUCA
B14: chr8:11323570:11323671:+|3pUTR|ENSG00000104643|unk|FALSE|unique (ssRNA)
RNA: GGGAGUUCUACAGUCCGACGAUCGAGCAUACAUAUACAAUGUGUUUCAAAUGCUGCUUGUAAAAUUAAACCAUCAUCUAGAAUAGAGUUAAUUUAUUAUAAUCAAGCUACAAAUAGGUUUUCUUAAACCAGAGAUGCACUGCCCAACAGAGGAUUGAGCAUCA
B15: ENSG00000186472:stop:overlap|stop_codon|ENSG00000186472|stop_codon|NA|stop_codon (ssRNA)
RNA: GGGAGUUCUACAGUCCGACGAUCUUUCUUGUAAAUGGAAAUUUUAUCAUGUGUAUAGAUUCUGUAGCAUGCUUUUCUUUAUUUAGUUUUACUUUAUUCCUUUAUUGUUCUGUUUCUUGAUUGUUUGCUUGAUUUGUUUGGUGUCAACAGAGGAUUGAGCAUCA
B16: chr7:137879121:137879144:-|3pUTR|ENSG00000182158|msi1_unk|total|mutant (ssRNA)
RNA: GGGAGUUCUACAGUCCGACGAUCUAAUCCCCAACCUACUUUCCGUUUUUUUGUUUUUUUUUUAUGGUUAAAAGUAACUUUUGCCGUUUAAAAAAAUCUUUCCUCUUUCAUAUAAAUAAGAAGUGGAAAUUGCCUUUUUAUUGUCAACAGAGGAUUGAGCAUCA
B17: chr7:107202531:107202632:-|3pUTR|ENSG00000164597|msi1|FALSE|unique (ssRNA)
RNA: GGGAGUUCUACAGUCCGACGAUCUAUUCUGAGAACUCAUAAAUAAAAUUCAGCCAAGAUUAAUCAAUCAAUCAAUCAAUCAGUAGACGUCAGAGAUAAGCAACUUUUUUUUCCAUUUAUUUGAAAUAAUAUACAAGAAUAUAGCAACAGAGGAUUGAGCAUCA
B18: chr10:73917138:73917420:+|3pUTR|ENSG00000122861|msi1|FALSE|unique (ssRNA)
RNA: GGGAGUUCUACAGUCCGACGAUCGGAAUGUAUUAUUCUGCAGCAUGACCUGUGACCAGCACUGUCUCAGUUUCACUUUCACAUAGAUGUCCCUUUCUUGGCCAGUUAUCCCUUCCUUUUAGCCUAGUUCAUCCAAUCCUCACUCAACAGAGGAUUGAGCAUCA
B19: chr11:85958428:85958534:-|3pUTR|ENSG00000073921|unk|FALSE|unique (ssRNA)
RNA: GGGAGUUCUACAGUCCGACGAUCAGAAACAAUAACUGAAAUUAACUUUUCUUUUUUUAAAAAAAAUUAUAUUCAGUUUGCAGUAGACAUUCCUUAAGUAUUUGUAUUUAUUUAUGAUUAUCAAUUUUACAUAACAUUAAUAUUCAACAGAGGAUUGAGCAUCA
B20: ENSG00000198589:be:win_3201|CDS|ENSG00000198589|bound_else_gene|NA|bound_elsewhere_windowed (ssRNA)
RNA: GGGAGUUCUACAGUCCGACGAUCAACUGGCAAAGAUUCAAUGACUGUCAGUGAAGUAACUGCUUCUAUAAGUUCUCCUUCAGAAGAGGAUGCCUCAGAGAUGCCAGAAUUCUUGGAUAAAUCUAUAGUAGAGGAAGAGGAAGACAACAGAGGAUUGAGCAUCA
B21: chr3:44647099:44647200:+|3pUTR|ENSG00000186448|msi1|FALSE|unique (ssRNA)
RNA: GGGAGUUCUACAGUCCGACGAUCAUUUGUAUGUAAACUACAUAAAGAACUUUCCAAAUUUAACAGUAAUAAGUAAAUACAAUUAGAAAAUAAGCAAAAGACAGACAUUUCACUGAAGUAUAGAUAGCAAAUAAGCAAAUGAAACAACAGAGGAUUGAGCAUCA
B22: chr2:224511460:224511569:-|CDS|ENSG00000036257|unk|FALSE|bound_elsewhere (ssRNA)
RNA: GGGAGUUCUACAGUCCGACGAUCGAAAGCCAGAAAUUUUUAGCAGAAAAUAGUGCUUCAGUAUAUAUAAAGAAAGUAGAAGCUAGAAUUAAUGAAGAAAUAGAACGAGUGAUGCACUGCCUUGACAAAUCAACGGAAGAACCACAACAGAGGAUUGAGCAUCA
B23: chr19:35623609:35623710:+|3pUTR|ENSG00000249115|unk|FALSE|unique (ssRNA)
RNA: GGGAGUUCUACAGUCCGACGAUCGCCUUCUAGUUUGUAUAGUUUCUUUUUUUACAUGUAAAUCAGCCAUUUGGAAUUUAUCCUAGCACAUGGAUCCAAUUUUGUCUUAUUUUACAUAUAUCCUAGUAGCACUUACUGAAAUUCCAACAGAGGAUUGAGCAUCA
B24: chr11:43342853:43342954:+|3pUTR|ENSG00000166181|msi1|FALSE|unique (ssRNA)
RNA: GGGAGUUCUACAGUCCGACGAUCCUAGUUCUGCUGAUAAAGAUCAUCAGUUUUGAAAGGUUACUGAUUUUCCUCUUCCCUCUUAGUUUUUUACCCAAUAUAUGGAGAAGAGUAAUGGUCAAUCUUAACAUUUUGUUUUAAUUGCAACAGAGGAUUGAGCAUCA
B25: chr7:137879121:137879144:-|3pUTR|ENSG00000182158|msi1_unk|FALSE|overlapping (ssRNA)
RNA: B16 RNA with C42U, C43A, C83U, C84A

The binders below were run against T1, UNK ZnF1-6 (called full-length) (assay: nsRBNS (natural sequence RNA bind-n-seq); RBNS binding buffer (assumed for nsRBNS): 25 mM Tris pH 7.5, 150 mM KCl, 3 mM MgCl2, 0.01% Triton X-100, 500 ug/ml BSA, 20 U/ml SUPERase-In, 4 C; UNK is unkempt and MSI1 is Musashi-1; names of the RNAs are library labels; protein concentration not given here; high values mean tight binding).

Row | Binder | binding signal
1 | B1 | 0.728 enrichment R
2 | B2 | 0.449 enrichment R
3 | B3 | 2.3 enrichment R
4 | B4 | 12.3 enrichment R
5 | B5 | 0.685 enrichment R
6 | B6 | 3.16 enrichment R
7 | B7 | 0.83 enrichment R
8 | B8 | 11.6 enrichment R
9 | B9 | 0.623 enrichment R
10 | B10 | 0.999 enrichment R
11 | B11 | 0.592 enrichment R
12 | B12 | 2.05 enrichment R
13 | B13 | 0.615 enrichment R
14 | B14 | 2.54 enrichment R
15 | B15 | 0.541 enrichment R
16 | B16 | 0.762 enrichment R
17 | B17 | 2.67 enrichment R
18 | B18 | 1.54 enrichment R
19 | B19 | 2.18 enrichment R
20 | B20 | 0.614 enrichment R
21 | B21 | 162 enrichment R
22 | B22 | 16.7 enrichment R
23 | B23 | 14.9 enrichment R
24 | B24 | 3.5 enrichment R
25 | B25 | 14.9 enrichment R
